The values below come from PubChem BioAssay (NCATS).

Results filed as inconclusive are left out. Values without a mark were called inactive. Calls of active or inactive are those of the source. Calls come from the whole dose curve; as a rule, active = well fitted cell-killing curve with a large enough effect; inconclusive = small, poorly fitted or top-dose-only effect, or effect the other way; inactive = no such curve, though single readings can be large or run the other way.
Potency is the fitted concentration of half-maximal effect.

The first assay is described as follows: Quantitative High-Throughput drug screen in 47 multiple myeloma cell lines against the NCATS MIPE library collection: Delta47_JCRB cell viability assay (AID 1918925; note: nearly all actives have a fitted effect of over 45% in size). The note with it: Delta47 myeloma viability, CellTiter-Glo ATP, 48 h; series mostly up to 45.8 µM; viability (% of DMSO): at the top concentration. The gist of the method:
(§1)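 Myeloma cells (500 per well) were exposed to MIPE 4.0 compounds by pin transfer and incubated 48 hours at 37C, 5% CO2. Viability was read as ATP by CellTiter-Glo luminescence, normalised to DMSO (100%) and media-only (0%) wells.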
Consider `O=C(Nc1nnc(-c2ccco2)o1)c1cc(-c2ccccc2)nc2ccccc12`, for which the Potency was 18.7 µM (active). For `CC(=O)O[C@H]1C[C@@H]2CC[C@H]3[C@H]4C[C@H]([N+]5(C)CCCCC5)[C@@H](OC(C)=O)[C@@]4(C)CC[C@@H]3[C@@]2(C)C[C@H]1N1CCCCC1`, the “viability (% of DMSO)” value was 150%. Consider `COc1cc2ncnc(Nc3cccc(Br)c3)c2cc1OC`, for which the Potency is 1.48 µM (active). Same read-out and setting: the same measure for `Cn1c(Nc2ccc(C(F)(F)F)cc2)nc2cc(Oc3ccnc(-c4ncc(C(F)(F)F)[nH]4)c3)ccc21`: 0.662 µM (active). On the same count and under the same terms, the same measure for `C[C@H](NCc1ccc2c(c1)nc(NC(=O)c1ccc(-c3cn[nH]c3)s1)n2CCc1ccccc1)C(C)(C)C`: 0.662 µM (active); for `COc1cc2c(Nc3ccc(Cl)c(Cl)c3F)ncnc2cc1OCC1C[C@@H]2CN(C)C[C@H]2C1`: 2.35 µM (active); for `c1ccc(CNc2nc(NCc3ccccc3)c3ccccc3n2)cc1`: 7.43 µM (active). Consider `C=CC[C@@H]1C=C(C)C[C@H](C)C[C@H](OC)[C@H]2O[C@@](O)(C(=O)C(=O)N3CCCC[C@H]3C(=O)O[C@H](C(C)=C[C@@H]3CC[C@H](O)[C@H](OC)C3)[C@@H](C)[C@@H](O)CC1=O)[C@@H](C)C[C@@H]2OC`, for which the Potency is 1.87 µM (active). On the same count and under the same terms, the figure for `N#Cc1c(NC(=O)c2cccc3ccccc23)sc2c1CCCC2` is 0.418 µM (active). On the same count and under the same terms, the figure for `C=Cc1c(C)c2cc3nc(cc4[nH]c(cc5nc(cc1[nH]2)C(C)=C5CCC(=O)O)c(CCC(=O)OC)c4C)[C@@]1(C)C3=CC=C(C(=O)OC)[C@H]1C(=O)OC` is 0.132 µM (active); for `CCCCCCCCCCCCc1ccc(S(=O)(=O)Nc2nncs2)cc1` it is 0.935 µM (active). Same read-out and setting: the same measure for `N#Cc1ccc(COC[C@H]2O[C@@H](n3c(NCc4ccc(Cl)c(Cl)c4)nc4c(N)ncnc43)[C@@H](O)[C@@H]2O)cc1`: 16.6 µM (active). Turning to `CN(C)CC[C@H](c1ccc(Cl)cc1)c1ccccn1`, the “viability (% of DMSO)” value was 83.9%. Regarding `COc1cc(O)c2c(c1)C1OC1C[C@H](O)[C@H](O)C(=O)C=CC[C@H](C)OC2=O` (stereo not given in full), the Potency is 4.18 µM (active). Consider `Cc1ccc2nc(NCCN)c3ncc(C)n3c2c1`, for which the Potency is 5.9 µM (active).

With `CN(N=O)C(=O)N[C@H]1C(O)OC(CO)[C@@H](O)[C@H]1O` (stereo not given in full), the “viability (% of DMSO)” value is 91.3%. Turning to `O=c1c(O)c(-c2ccc(O)c(O)c2)oc2cc(O)ccc12`, the Potency is 11.8 µM (active). As for `NC[C@H]1O[C@H](O[C@H]2[C@@H](O)[C@@H](O[C@H]3O[C@H](CO)[C@@H](O)[C@H](N)[C@@H]3O)[C@H](N)C[C@@H]2N)[C@H](N)C[C@H]1O`, the “viability (% of DMSO)” value is 118%.

On to `CC(C)[C@H](CO)Nc1nc(Nc2cccc(Cl)c2)c2ncn(C(C)C)c2n1`, for which the Potency is 18.7 µM (active).

Take `CC(C)OC(=O)[C@H](C)N[P@](=O)(OC[C@H]1O[C@@H](n2ccc(=O)[nH]c2=O)[C@](C)(F)[C@H]1O)Oc1ccccc1`: the “viability (% of DMSO)” value is 111%. Take `Cc1cnn(C)c1C(=O)Nc1cc(Nc2ccc3c(C=Cc4ccccn4)n[nH]c3c2)ccc1F`: the Potency is 8.33 µM (active). The same measure, in the same setting: the figure for `CCOC(=O)N1CCN([N+]([O-])=NOc2ccc([N+](=O)[O-])cc2C#N)CC1` is 1.05 µM (active). For the compound `CCCc1nc(C(C)(C)O)c(C(=O)O)n1Cc1ccc(-c2ccccc2-c2nn[nH]n2)cc1`, the “viability (% of DMSO)” value is 76.8%. With `COc1cc(OC)cc(-c2ccc3ncc4ccc(=O)n(-c5ccc(N6CCNCC6)c(C(F)(F)F)c5)c4c3c2)c1`, the Potency is 1.48 µM (active).

In the case of `Cc1cnc(Nc2ccc(N3CCN(C)CC3)cc2)nc1Nc1cccc(S(=O)(=O)NC(C)(C)C)c1`, the Potency is 1.48 µM (active). As to `Cn1cc(CNCC2CCN(c3ncc(C(=O)NO)cn3)CC2)c2ccccc21`, the Potency was 0.0743 µM (active). Turning to `C[C@]12CCC(=O)C=C1[C@@H]1CC1[C@H]1[C@H]3[C@@H]4C[C@H]4[C@@]4(CCC(=O)O4)[C@@]3(C)CC[C@H]12` (stereo not given in full), the “viability (% of DMSO)” value is 89.9%. `O=c1[nH]c(=O)n([C@H]2C[C@@H](O)[C@@H](CO)O2)cc1F`: the Potency was 18.7 µM (active). As to `COc1ccc(Nc2cc(-c3cnc(N)nc3)nc(N3CCOCC3)n2)cn1`, the Potency is 1.48 µM (active). On the same count and under the same terms, the figure for `COc1ccc(C[C@@H](C)[C@@H](C)Cc2ccc(OC)c(OC)c2)cc1OC` is 0.296 µM (active). For `Cc1cc(-c2nnc3n2CCCCC3)c(C)n1-c1ccccc1`, the “viability (% of DMSO)” value is 111%.

The nature of another assay: Quantitative High-Throughput drug screen in 47 multiple myeloma cell lines against the NCATS MIPE library collection: AMO1_DSMZ cell viability assay (AID 1918927; note: nearly all actives have a fitted effect of over 30% in size). The note with it: AMO1 myeloma cells viability, CellTiter-Glo ATP luminescence, 48 h; series mostly up to 45.8 µM; viability, % of DMSO: at the top concentration. The gist of the method:
as §1
As for `CCOc1cc2ncc(C#N)c(Nc3ccc(OCc4ccccn4)c(Cl)c3)c2cc1NC(=O)C=CCN(C)C`, the Potency is 0.0935 µM (active). As for `Nc1nc(=O)n([C@H]2CSC(CO)O2)cc1F` (stereo not given in full), the “viability, % of DMSO” value is 109%. Turning to `NC(=O)N1CCC(CC(=O)N2CCC([C@H]3c4ncc(Br)cc4CCc4cc(Cl)cc(Br)c43)CC2)CC1`, the Potency was 7.43 µM (active). For the compound `C#Cc1cccc(Nc2ncnc3cc(OCCOC)c(OCCO)cc23)c1`, the Potency was 2.35 µM (active). Still for that read-out and setting: the same measure for `O=C(Nc1nnc(-c2ccco2)o1)c1cc(-c2ccccc2)nc2ccccc12`: 9.35 µM (active). As to `CC(=O)O[C@H]1C[C@@H]2CC[C@H]3[C@H]4C[C@H]([N+]5(C)CCCCC5)[C@@H](OC(C)=O)[C@@]4(C)CC[C@@H]3[C@@]2(C)C[C@H]1N1CCCCC1`, the “viability, % of DMSO” value is 134%. `COc1cc2ncnc(Nc3cccc(Br)c3)c2cc1OC`: the Potency was 3.72 µM (active). `C[C@H](NCc1ccc2c(c1)nc(NC(=O)c1ccc(-c3cn[nH]c3)s1)n2CCc1ccccc1)C(C)(C)C`: the Potency was 0.662 µM (active).

Take `COc1cc2c(Nc3ccc(Cl)c(Cl)c3F)ncnc2cc1OCC1C[C@@H]2CN(C)C[C@H]2C1`: the Potency is 8.33 µM (active). Same read-out and setting: the same measure for `c1ccc(CNc2nc(NCc3ccccc3)c3ccccc3n2)cc1`: 8.33 µM (active); for `C=CC[C@@H]1C=C(C)C[C@H](C)C[C@H](OC)[C@H]2O[C@@](O)(C(=O)C(=O)N3CCCC[C@H]3C(=O)O[C@H](C(C)=C[C@@H]3CC[C@H](O)[C@H](OC)C3)[C@@H](C)[C@@H](O)CC1=O)[C@@H](C)C[C@@H]2OC`: 2.64 µM (active); for `N#Cc1c(NC(=O)c2cccc3ccccc23)sc2c1CCCC2`: 0.118 µM (active). The same measure, in the same setting: the same measure for `C=Cc1c(C)c2cc3nc(cc4[nH]c(cc5nc(cc1[nH]2)C(C)=C5CCC(=O)O)c(CCC(=O)OC)c4C)[C@@]1(C)C3=CC=C(C(=O)OC)[C@H]1C(=O)OC`: 0.0935 µM (active); for `COc1cc(O)c2c(c1)C1OC1C[C@H](O)[C@H](O)C(=O)C=CC[C@H](C)OC2=O` (stereo not given in full): 2.96 µM (active). Regarding `Cc1ccc2nc(NCCN)c3ncc(C)n3c2c1`, the Potency was 8.33 µM (active). As for `CN(N=O)C(=O)N[C@H]1C(O)OC(CO)[C@@H](O)[C@H]1O` (stereo not given in full), the “viability, % of DMSO” value was 115%. As for `NC[C@H]1O[C@H](O[C@H]2[C@@H](O)[C@@H](O[C@H]3O[C@H](CO)[C@@H](O)[C@H](N)[C@@H]3O)[C@H](N)C[C@@H]2N)[C@H](N)C[C@H]1O`, the “viability, % of DMSO” value was 123%. Turning to `CC(C)OC(=O)[C@H](C)N[P@](=O)(OC[C@H]1O[C@@H](n2ccc(=O)[nH]c2=O)[C@](C)(F)[C@H]1O)Oc1ccccc1`, the “viability, % of DMSO” value is 127%.

With `Cc1cnn(C)c1C(=O)Nc1cc(Nc2ccc3c(C=Cc4ccccn4)n[nH]c3c2)ccc1F`, the Potency was 9.35 µM (active).

Regarding `CCOC(=O)N1CCN([N+]([O-])=NOc2ccc([N+](=O)[O-])cc2C#N)CC1`, the Potency is 1.05 µM (active).

For the compound `CCCc1nc(C(C)(C)O)c(C(=O)O)n1Cc1ccc(-c2ccccc2-c2nn[nH]n2)cc1`, the “viability, % of DMSO” value was 111%. For `COc1cc(OC)cc(-c2ccc3ncc4ccc(=O)n(-c5ccc(N6CCNCC6)c(C(F)(F)F)c5)c4c3c2)c1`, the Potency is 1.18 µM (active). Still for that read-out and setting: the figure for `COc1ccc(Nc2cc(-c3cnc(N)nc3)nc(N3CCOCC3)n2)cn1` is 3.72 µM (active). `Cc1cc(-c2nnc3n2CCCCC3)c(C)n1-c1ccccc1`: the “viability, % of DMSO” value is 91.8%.
